Laboratory results from PubChem BioAssay (NCI).
This is part of a sample that, as a whole, favours compounds with a hit. Of some 83,000 tested, about 20% had one in any assay.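 Compound tested at a single concentration for 48 hours in 96-well plates; a percent growth value below 10 was scored as active.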 A number with no mark means an inactive call. Activity calls are given as the source filed them.

Experiments:
Assay in all cases: NCI-60 one-dose screen, 48 h (100 = growth as untreated, 0 = no growth, -100 = all killed)
Settings in all cases: 10 µM unless noted
DU-145 prostate = test system: DU-145 prostate
K-562 leukemia = test system: K-562 leukemia
MALME-3M melanoma = test system: MALME-3M melanoma
MDA-MB-231 breast = test system: MDA-MB-231 breast
RXF 393 renal = test system: RXF 393 renal
SF-268 CNS = test system: SF-268 CNS
SF-295 CNS = test system: SF-295 CNS
SF-539 CNS = test system: SF-539 CNS
UACC-257 melanoma = test system: UACC-257 melanoma
M14 melanoma = test system: M14 melanoma
HCT-15 colon = test system: HCT-15 colon
HT29 colon = test system: HT29 colon
SNB-75 CNS = test system: SNB-75 CNS
SNB-19 CNS = test system: SNB-19 CNS
U251 CNS = test system: U251 CNS
PC-3 prostate = test system: PC-3 prostate
SK-MEL-5 melanoma = test system: SK-MEL-5 melanoma
UACC-62 melanoma = test system: UACC-62 melanoma
LOX IMVI melanoma = test system: LOX IMVI melanoma
SK-MEL-28 melanoma = test system: SK-MEL-28 melanoma

SMILES | growth (DU-145 prostate) | growth (K-562 leukemia) | growth (MALME-3M melanoma) | growth (MDA-MB-231 breast) | growth (RXF 393 renal) | growth (SF-268 CNS) | growth (SF-295 CNS) | growth (SF-539 CNS) | growth (UACC-257 melanoma) | growth (M14 melanoma) | growth (HCT-15 colon) | growth (HT29 colon) | growth (SNB-75 CNS) | growth (SNB-19 CNS) | growth (U251 CNS) | growth (PC-3 prostate) | growth (SK-MEL-5 melanoma) | growth (UACC-62 melanoma) | growth (LOX IMVI melanoma) | growth (SK-MEL-28 melanoma)
COc1cc(-c2csc(NC(=O)Nc3ccc(Cl)cc3)n2)cc(OC)c1OC | 36.3% | 9.22% (active) | 61.3% | 45.5% | 23.4% | 51.2% | 18% | 48.8% | 22.9% | 21.1% | 20.1% | 36.1% | 36.5% | 24.3% | 25.4% | 3.63% (active) | -37.8% (active) | -7.54% (active) | 24.7% | 41.1%
COc1ccc(C(=O)c2cc(OC)c(OC)c(OC)c2)cc1OC(=O)CCl | 5.3% (active) | 13.3% | 71% | 34.4% | 56.6% | 37.3% | 17.3% | 1.91% (active) | 48.9% | 5.59% (active) | 17% | 21.6% | 60.8% | 31.3% | -16.9% (active) | 17% | -34% (active) | 45.2% | 19% | 60.8%
CC(=O)OCC1SC(OC(C)=O)C(NC(=O)/C=C/CCl)C(OC(C)=O)C1OC(C)=O (stereo not given) | 104% | 91.6% | 99.6% | 102% | 108% | 97.9% | 111% | 109% | 83% | 93.6% | 100% | 102% | 93.8% | 111% | 90.6% | 86.8% | 87.7% | 98% | 93.4% | 112%
CC(=O)c1cc2c(N)c(C(=O)Nc3ccccn3)sc2nc1C | 90.8% | 97.6% | 90.1% | 87.1% | 86.4% | 93% | 71.6% | 84.9% | 86.4% | 54.9% | 82.8% | 85.5% | 75.1% | 82.4% | 77.7% | 99.3% | 64.5% | 57.8% | 91.6% | 82.1%
CC1CCN(CCCCCOc2ccc3oc4ccccc4c(=O)c3c2)CC1 | 83.9% | 33.7% | 44.4% | 76.5% | 69.1% | 79.3% | 89.8% | 77.8% | 9.5% (active) | 41% | 35.7% | 10.8% | 84.7% | 87.5% | 67.5% | 80.8% | -12.2% (active) | 14.3% | 53.3% | 87.7%
COc1ccccc1-c1ccc2nc(NC(=O)Nc3cc(C(F)(F)F)cc(C(F)(F)F)c3)sc2c1 | 19.5% | 5.97% (active) | -13% (active) | -64.2% (active) | -6.71% (active) | 16.8% | -0.289% (active) | 5.2% (active) | -5.57% (active) | 16% | 9.74% (active) | 4.76% (active) | 8.11% (active) | 25.1% | 12.5% | 13.5% | -86.1% (active) | 10.8% | 5.02% (active) | 31.1%
C#C[C@@]1(O)[C@@H](CO)O[C@@H](n2cc(Br)c3c(N)ncnc32)[C@@H]1O | 5% (active) | 5.03% (active) | 5.66% (active) | 2.76% (active) | -30.9% (active) | 13.9% | 2.42% (active) | -60.8% (active) | 57.5% | 0.212% (active) | 2.93% (active) | 3.26% (active) | -36.2% (active) | 2.58% (active) | -12.4% (active) | -2.77% (active) | 4.89% (active) | 15.1% | -56.8% (active) | 58.2%
COc1ccc(C2CC(c3ccc(OC)cc3O)=NN2c2ccc(S(N)(=O)=O)cc2)cc1 (stereo not given) | 61.9% | 10.8% | 121% | 61.1% | 67.5% | 50.5% | -7.99% (active) | 69.8% | 56.6% | 34.1% | 33.6% | 33.7% | 58.2% | 59.5% | 40.9% | 15.5% | 49% | 38.1% | 52.5% | 56.1%
Cc1ccc(CS/C(=C\c2ccc([N+](=O)[O-])cc2)C(=O)c2ccc(F)cc2)cc1 | 91.2% | -0.821% (active) | 83.7% | 60.5% | 100% | 74.6% | 79.2% | 98.1% | 93.3% | 40.8% | -6.39% (active) | -20.1% (active) | 79.8% | 34.6% | -20.4% (active) | 40.9% | 62.7% | 30.9% | -4.93% (active) | 93.5%
CCN1CCC[C@H]1c1cc(O)c2c(c1OC)C[C@H]1C[C@H]3[C@H](N)C(=O)C(C(N)=O)=C(O)[C@@]3(O)C(=O)C1=C2O | 1.87% (active) | 3.76% (active) | -16.5% (active) | -6.79% (active) | -40.4% (active) | 2.64% (active) | 0.93% (active) | -21% (active) | -14.1% (active) | -38.8% (active) | 1.67% (active) | -4.51% (active) | -4.69% (active) | -0.511% (active) | -8.89% (active) | 3.27% (active) | -46% (active) | -19% (active) | -45.2% (active) | -10.6% (active)
COc1ccc(/C=C/C(=O)C(CC2CCC2)C(=O)/C=C/c2ccc(OC)c(OC)c2)cc1OC | -23% (active) | 1.54% (active) | -13.6% (active) | 6.65% (active) | -72.5% (active) | 2.31% (active) | -16.6% (active) | -38.2% (active) | -16.7% (active) | 5.19% (active) | -35.4% (active) | -51.1% (active) | 64.7% | -13.1% (active) | -68.8% (active) | -8.3% (active) | -76.6% (active) | -65.5% (active) | -75.4% (active) | -4.06% (active)
C=C(C)[C@@H]1CC[C@]2(C(=O)N3CCN(C)CC3)CC[C@]3(C)[C@H](CC[C@@H]4[C@@]5(C)C/C(=C/c6ccco6)C(=O)C(C)(C)[C@@H]5CC[C@]43C)[C@@H]12 | 84.3% | 36.2% | 66.8% | 58.8% | 45.2% | 68.9% | 18.9% | 62% | 48.6% | 59.9% | 46.6% | 25.8% | 68% | 80.1% | 60.9% | 37.2% | 68.9% | 76.1% | 30.1% | 55.7%
COc1ccc(C2N(c3cc(OC)c(OC)c(OC)c3)C(=O)C2(F)F)cc1F (stereo not given) | 25.2% | 10.5% | 64.1% | 54% | 49.4% | 52.9% | 48.3% | 21.6% | 50% | 24.2% | 19.4% | 11.2% | 64.7% | 52.9% | 41.6% | 35.9% | 8.08% (active) | 55.5% | 27.1% | 77.2%
CCCCn1c2cc(OCc3cn(-c4ccc(Cl)cc4)nn3)ccc2c2ccnc(C)c21 | 72.5% | 14.4% | 53.9% | 16.7% | 47.6% | 74.6% | 40.2% | 55% | 33.6% | 40.6% | 17.7% | 6.28% (active) | 32.8% | 56.8% | 21.8% | 44.7% | 38.9% | 33% | 20.1% | 67.9%
COc1ccccc1N1CCN(CCCOc2ccc(C(=O)/C=C3/C(=O)Nc4ccccc43)cc2)CC1 | 81.8% | 17.6% | 66.5% | 57% | 72.4% | 86.9% | 71.1% | 81.5% | 90.2% | 66% | 74.7% | 25.8% | 85.1% | 84.6% | 64.1% | 40.9% | -36.1% (active) | 56.1% | 55.5% | 86.1%
